Laboratory results: PubChem BioAssay (NCI)
The panel holds about 79,000 compounds, 15% with a hit somewhere; the sample as a whole holds those more often. Rule as the data show it: active = growth inhibition above about 70%; inactive = the rest.

Key:
[1] = NCI Yeast Anticancer Drug Screen. Data for the rad50 strain (AID 155);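 also: 0% = growth of vehicle-only cultures of the same strain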; settings: S. cerevisiae rad50 strain growth inhibition; at 50.0 µM; hits give high values
Procedure, shortened: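 Vehicle-treated cultures provide the reference for the growth inhibition reported for compound-exposed, repair-deficient yeast.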

[2] = NCI Yeast Anticancer Drug Screen. Data for the mec2-1 strain (AID 157); settings: S. cerevisiae mec2-1 strain, at 50.0 µM, hits give high values
Procedure, shortened: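 Yeast mec2-1 mutant treated with compound. Readout: growth inhibition vs vehicle controls.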

[3] = NCI Yeast Anticancer Drug Screen. Data for the sgs1 mgt1 strain (AID 161);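 also: 0% = growth of cultures given vehicle only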; settings: S. cerevisiae sgs1 mgt1 strain, at 50.0 µM, hits give high values
Procedure, shortened: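 Inhibition of yeast growth, normalised to vehicle-treated controls, is reported for a strain bearing genetic alterations in DNA damage repair.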

[4] = NCI Yeast Anticancer Drug Screen. Data for the cln2 rad14 strain (AID 165);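 also: 0% = growth equal to vehicle treated cultures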; settings: S. cerevisiae cln2 rad14 strain, at 50.0 µM, hits give high values
Procedure, shortened: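 cln2 rad14 yeast strain; compound exposure; growth inhibition read vs vehicle controls.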

[5] = NCI Yeast Anticancer Drug Screen. Data for the bub3 strain (AID 167); settings: S. cerevisiae bub3 mutant strain, at 50.0 µM, hits give high values
Procedure, shortened: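 Mutant yeast screening strain plus compound; vehicle-treated cultures serve as the 0% inhibition reference.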

[6] = NCI Yeast Anticancer Drug Screen. Data for the mlh1 rad18 strain (AID 175); settings: S. cerevisiae mlh1 rad18 strain growth inhibition; at 50.0 µM; hits give high values
Procedure, shortened: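 Yeast w/ defined DNA-repair lesions; compound exposure; growth vs vehicle controls → % inhibition.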

Measured: growth inhibition

O=C(O)Cc1ccccn1
inactive: [1] -29.4% | [2] -49.1% | [3] -1.75% | [4] 14.1% | [5] -28.8% | [6] -2.25%

O=C(NC1CCCCC1)c1ccc(Cl)cc1
inactive: [1] 4.55% | [2] -6.7% | [3] -20.1% | [4] 12.7% | [5] -17.6% | [6] -1.85%

CC(=O)c1cccc(O)c1
inactive: [1] 5.8% | [2] -8.85% | [3] 6.65% | [4] 1.1% | [5] -5.1% | [6] 17.7%

Nc1nnc2cc(F)ccc2n1
inactive: [1] -18% | [2] -9.75% | [3] -5.9% | [4] 21.8% | [5] 11.7% | [6] -12.2%

NCC(O)C(O)C(O)C(O)CO (centres undefined)
inactive: [1] 13.2% | [2] 6.8% | [3] 15.1% | [4] 23.2% | [5] 18.1% | [6] 0.95%

CNc1ccccc1C(=O)N/N=C/C=C/c1ccccc1
inactive: [1] 31.6% | [2] 0.35% | [3] 31.1% | [4] 2.65% | [5] 5.3% | [6] 14.5%

CCOc1ccc(C(=O)O)cc1
inactive: [1] 34.8% | [2] -12.8% | [3] -1.65% | [4] 4.85% | [5] 8.2% | [6] 31.1%

COc1cccc2c1Cc1ccccc1-2
inactive: [1] 50.3% | [2] -3.6% | [3] 13.3% | [4] 12.8% | [5] 43.1% | [6] 24.4%

S=CN1CCCCC1
inactive: [1] -25.1% | [2] -16.2% | [3] -7.8% | [4] -2.4% | [5] -23.8% | [6] -8.75%

COc1ccc(Nc2cc(Cl)ccc2C(=O)O)cn1
inactive: [1] 4.25% | [2] 0.6% | [3] -6.95% | [4] 17.9% | [5] 5.3% | [6] -4.55%

Cc1ccc(C2CCCCC2)cc1Br
inactive: [1] 5.7% | [2] 4.25% | [3] 4.4% | [4] 3.15% | [5] 9.45% | [6] 28.3%

CCCCN(C(=O)CC)c1ccccc1
inactive: [1] 23.7% | [2] -29.8% | [3] 9.5% | [4] -22.4% | [5] -12.9% | [6] -62.5%

CC(=O)OC(C)c1cccc(C#N)c1 (centres undefined)
inactive: [1] 7.15% | [2] -25.4% | [3] 6.2% | [4] -8.9% | [5] -2.95% | [6] 22%

O=C1C=CC(=O)C2=C1CCCC2
inactive: [1] 17.1% | [2] 10.9% | [3] 10.3% | [4] -9.75% | [5] -20.2% | [6] 26.9%

O=Cc1ccc(F)cc1
inactive: [1] -7.9% | [2] -23.6% | [3] -4.1% | [4] -13.1% | [5] -10.6% | [6] -17.4%

O=Cc1ccc(O)c(O)c1
inactive: [1] 17.6% | [2] -6.5% | [3] 11.6% | [4] 7.75% | [5] 4.05% | [6] 18.9%

Cc1c(-c2ccc(C3CCCCC3)cc2)nc2ccc(F)cc2c1C(=O)O
inactive: [1] 15.3% | [2] 8.15% | [3] 12.3% | [4] 5.3% | [5] 1.8% | [6] -15.2%

COC1(OC)C2(Cl)C(Cl)=C(Cl)C1(Cl)C1COCC12 (centres undefined)
inactive: [1] -48% | [2] 17.5% | [3] -40.2% | [4] 12.8% | [5] 22.2% | [6] -8.6%

Clc1cccc(Cl)c1C1CSc2ccccc2N=C1c1ccccc1 (centres undefined)
inactive: [1] -2.55% | [2] 8.9% | [3] 16.3% | [4] 11% | [5] -0.9% | [6] 3.65%

CC(=O)c1cc(O)ccc1O
inactive: [1] -6.45% | [2] -10.1% | [3] 10.3% | [4] -11.1% | [5] -2.6% | [6] 1.8%

CCCC(OC(C)=O)c1ccc2c(c1)OCO2 (centres undefined)
inactive: [1] 26.4% | [2] 27.5% | [3] 17.3% | [4] -12% | [5] 20.9% | [6] 29.2%

c1cc(CNCCNCc2ccncc2)ccn1
inactive: [1] -36% | [2] -48% | [3] -46.5% | [4] -4.15% | [5] -34% | [6] -34.5%

COC1CC(OC(=O)c2ccc([N+](=O)[O-])cc2)C(COC(=O)c2ccc([N+](=O)[O-])cc2)O1 (centres undefined)
inactive: [1] 9.45% | [2] 20.8% | [3] 1.9% | [4] -1.1% | [5] -0.7% | [6] 36.1%

CCCCCC(=O)OCCC1CCCCC1
inactive: [1] 25.6% | [2] 9.3% | [3] 18.7% | [4] -6.7% | [5] 11.6% | [6] 31.2%

CC(CCC#N)(CCC#N)C(=O)c1ccccc1
inactive: [1] 28.6% | [2] 25.7% | [3] 25.1% | [4] -38.3% | [5] -4.75% | [6] 7.65%

CCNCC(C)(C)O
inactive: [1] 7.7% | [2] -3.8% | [3] 5.5% | [4] 8.35% | [5] -0.5% | [6] 27.8%

Nc1cc2c(cc1Cl)C(=O)c1ccccc1C2=O
inactive: [1] 32.4% | [2] 16.6% | [3] 9.75% | [4] -63.6% | [5] 38.4% | [6] 1.35%

CC(C)N(CCCC#N)C(C)C
inactive: [1] 9.9% | [2] -11.6% | [3] -5.25% | [4] 10.4% | [5] -17.2% | [6] 8.05%

CCOC(OCC)C(=O)c1ccccc1
inactive: [1] -0.5% | [2] -19.9% | [3] -4.1% | [4] 9.2% | [5] 6.25% | [6] 25.1%

C=CCc1cc(OC)c(O)c(OC)c1
inactive: [1] 1.95% | [2] 1.3% | [3] -14.2% | [4] -7.55% | [5] 0.75% | [6] -0.6%

N#CCCN1C(=O)CCC1C(=O)O (centres undefined)
inactive: [1] 7.75% | [2] -11.2% | [3] 10.1% | [4] -6.15% | [5] -3.1% | [6] 13.3%

C=CC(=O)OC1CCC(C(C)(C)CC)CC1 (centres undefined)
inactive: [1] 39.9% | [2] 14.1% | [3] -12.9% | [4] -22.7% | [5] -8.15% | [6] -18.5%

O=C(Nc1c(Cl)cc(Cl)cc1Cl)ON=C1CCCCC1
inactive: [1] 1.2% | [2] -19% | [3] 11.1% | [4] 12.9% | [5] 15.5% | [6] 3.6%

O=C(O)Cc1cccc2ccccc12
inactive: [1] 19.2% | [2] -7.55% | [3] 2.65% | [4] 0.05% | [5] -9.65% | [6] -0.55%

OCC(O)COc1ccc(Cl)cc1Cl (centres undefined)
inactive: [1] 22.2% | [2] 6.25% | [3] 25.8% | [4] 8.85% | [5] 10.1% | [6] 16.8%

Cc1ccc(S(N)(=O)=O)cc1Cl
inactive: [1] 10.1% | [2] -20.1% | [3] 13.2% | [4] 5.8% | [5] -1.5% | [6] 16.6%

COc1c(CNC(=O)CCl)cc2[nH]c(C)cc2c1CNC(=O)CCl
inactive: [1] 4.9% | [2] 4.95% | [3] 17.3% | [4] 2.2% | [5] 9.7% | [6] -25.9%

CCN(CC)c1ccc2nc3ccc(N=Nc4ccc(N(C)C)cc4)cc3[n+](-c3ccccc3)c2c1
inactive: [1] 42.5% | [2] 52.5% | [3] 57.7% | [4] 54.9% | [5] 39.5% | [6] 38.9%

Cn1c(=O)c2nc3c(=O)n(C)c(=O)n(C)c3nc2n(C)c1=O
inactive: [1] -8% | [2] -11.2% | [3] -17.2% | [4] -6.9% | [5] -13.7% | [6] -2.25%

C=COC(=O)CCOCC(CC)CCCC (centres undefined)
inactive: [1] -6.1% | [2] -15.1% | [3] 8.95% | [4] -6.2% | [5] -4.55% | [6] -6.55%

Cc1cc(Cl)cc(Cc2cc(Cl)cc(C)c2O)c1O
inactive: [1] 50.1% | [2] 24.1% | [3] 55% | [4] 29% | [5] 22.1% | [6] 20.6%

BrCc1cccc(C[P+](c2ccccc2)(c2ccccc2)c2ccccc2)c1
inactive: [1] 66% | [2] 41.9% | [3] 36.2% | [4] 28.2% | [5] 38.5% | [6] 41%

CCCC(=O)c1cccs1
inactive: [1] 3.25% | [2] 9.85% | [3] 10.8% | [4] -11.3% | [5] -4.1% | [6] 11.9%

CC(=O)C[n+]1ccc(C)cc1Sc1ccccc1C
inactive: [1] 8.4% | [2] -18.1% | [3] 6.85% | [4] 4.4% | [5] -3.35% | [6] 33.8%
